Results as given in PubChem BioAssay (NCI).
Compounds without any hit were thinned out: in the full panel of roughly 83,000, 20% have a hit.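 Values shown are percent growth following 48 h exposure of cells in 96-well plates to a single concentration of compound; below 10 was considered active.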 The source made the active and inactive calls.

System: OVCAR-5 ovarian
Assay: NCI-60 one-dose screen, 48 h (100 = growth as untreated, 0 = no growth, -100 = all killed)
Conditions: 10 µM unless noted

Compound	growth
COC(=O)[C@]12CC[C@@H](C)[C@H](C)[C@@H]1C1=CC[C@@H]3[C@@]4(C)C[C@@H](OC(C)=O)[C@H](O)[C@@](C)(COC(C)=O)[C@@H]4[C@H](O)C[C@@]3(C)[C@]1(C)CC2	-75.8% (active)
N#Cc1c(-c2ccco2)nc2c(c(-c3ccccc3)nn2-c2ccccc2)c1-c1ccc(O)cc1	93.4% (inactive)
CC(=O)c1c(C)[nH]c(-c2nc3ccc(N4CCN(C)CC4)cc3[nH]2)c1-c1ccc2c(c1)OCCO2	46.4% (inactive)
COc1ccc(C(=O)c2ccc(C)cc2)c(OC)c1OC	93% (inactive)
C[C@H]1OC(=O)/C=C/[C@@H](O)[C@@H](O)CCCCCCCC[C@@H]1O	95.6% (inactive)
COc1ccccc1-n1cnc(N)c1C(=O)c1cc(OC)c(OC)c(OC)c1	79.1% (inactive)
COc1ccc(/C=C(\C#N)c2cc3ccccc3n2S(C)(=O)=O)cc1	99.3% (inactive)
Cc1cccc2c1NC(=O)[C@@]21[C@H](C(=O)c2ccccc2)[C@]2(C(=O)Nc3ccccc32)[C@H]2CCCN21	101% [100 µM] (inactive)
N=c1ccc2nc3c(cc(N)c4ccccc43)oc-2c1	-100% (active)
COc1cccc(-c2nn(-c3ccccc3)cc2-c2ccnc(NCCCNS(=O)(=O)c3ccc(Br)cc3)c2)c1	88.2% (inactive)
Cc1ccc(-c2nn(Cc3cn(-c4cc(C)nc5ccccc45)nn3)c3ncnc(N)c23)cc1	57.9% (inactive)
COc1ccc2c(c1)c1nc3cc(C)c(C)cc3nc1n2CCN(C)C	-2.58% (active)
CC(=O)n1c(/C(C#N)=C/c2ccc(N(C)C)cc2)cc2ccccc21	60.7% (inactive)
C[C@H]1[C@H]2C3=CC[C@@H]4[C@@]5(C)C/C(=C/c6ccco6)C(=O)C(C)(C)[C@@H]5CC[C@@]4(C)[C@]3(C)CC[C@@]2(C(=O)N2CCOCC2)CC[C@@H]1C	96.6% (inactive)
Fc1ccc(Nc2ccc3c(OCCCN4CCOCC4)cccc3n2)cc1F	67.8% (inactive)
COc1cccc(-c2nn(-c3ccccc3)cc2-c2ccnc(NCCNS(=O)(=O)c3ccc(C(F)(F)F)cc3)c2)c1	24.9% (inactive)
Cn1cnc2c1c(=O)n(CCC(=O)Nc1ccc(F)cc1)c(=O)n2C	101% (inactive)
COCCNC1=C(Cl)C(=O)c2ccccc2C1=O	107% (inactive)
CCCCn1c(-c2ccc(O)cc2)cn2c3c(=O)[nH]c(=O)n(C)c3nc12	111% (inactive)
Cc1ccc(N(CC(=O)Nc2ccc(S(=O)(=O)NC3CCN(C)CC3)cc2)S(=O)(=O)c2ccc(Cl)cc2)cc1	91.6% (inactive)

Compound	growth
CC(=O)OC[C@]12CC[C@@H](/C(C)=N/O)[C@@H]1[C@H]1CC[C@@H]3[C@@]4(C)CCCNC(C)(C)[C@@H]4CC[C@@]3(C)[C@]1(C)CC2	103% (inactive)
Clc1ccc(Cn2cc(-c3nc4ccc(Br)nc4n3Cc3ccc(Cl)cc3)c3cccnc32)cc1	96.9% (inactive)
CN1CCN(CCOc2ccc(-c3cnc4c(-c5cccc(F)c5)cnn4c3)cc2)CC1	84.6% (inactive)
CN1CCN(c2nc(-c3csc(-c4cccs4)n3)cc3ccccc23)CC1	87.7% (inactive)
CCN(CC)CCCCCCNc1ccnc2cc(Cl)ccc12	112% (inactive)
CCCCCCCC(=O)SCC/C=C/[C@@H]1CC(=O)NCc2cccc(n2)CN(Cc2ccc(Cl)cc2)CC(=O)N[C@@H](C(C)C)C(=O)O1	-5.64% (active)
c1cc(N2CCCC2)c2nc(-c3[nH]ncc3Nc3ncnc4[nH]ccc34)[nH]c2c1	-9.59% (active)
COc1ccc(C2=NN(c3nc(-c4ccc(OC)cc4)c(C#N)c(=O)n3C)C(=O)CC2)cc1	72.3% (inactive)
Cc1ccc(S(=O)(=O)Nc2ccc(-c3cc(-c4cccc(F)c4)c(C#N)c(N)n3)cc2)cc1	45.5% (inactive)
CC(C)(C)c1ccc(OCCCCCCCN2CCNCC2)cc1	68.5% (inactive)
COC(=O)CNc1nc(N(C)O)nc(N(C)O)n1	87.7% (inactive)
COc1cc2ncnc(Nc3ccc(Oc4ccnc(C)c4)c(C)c3)c2cc1NC(=O)CC1CCSS1 (centres undefined)	45.2% (inactive)
C=C(C)[C@@H]1CC[C@]2(C)[C@H](CC[C@@H]3[C@H]4[C@H]5OC[C@@]4(CCC5(C)C)CC[C@]32C)[C@@]1(C)CCCN	50.6% (inactive)
c1ccc(-c2nc(Nc3ccc(-c4nc5ccccc5[nH]4)cc3)nc(N3CCOCC3)n2)cc1	0.632% (active)
CCOC(=O)C1OC1(c1ccccc1)c1ccccc1 (centres undefined)	99.6% (inactive)
CCN1CCN(C(=O)[C@@]2(C)CC[C@]3(C)CC[C@]4(C)C(=CC(=O)[C@@H]5[C@@]6(C)CC[C@H](OCCC#N)C(C)(C)[C@@H]6CC[C@]54C)[C@@H]3C2)CC1	92.3% (inactive)
O=S(=O)(NCCNc1cc(-c2cn(-c3ccccc3)nc2-c2cccc(O)c2)ccn1)c1cccc(F)c1	54.8% (inactive)
N#CC1=C(N)Oc2ccc3ccccc3c2C1c1ccccc1 (centres undefined)	55.8% (inactive)
COc1ccc(-c2cc(=O)oc3ccc(Cl)cc23)cc1F	54.7% (inactive)
